Laboratory results taken from the supplement of paper PMC13380429.

System: Vero E6 infected with SARS-CoV-2
Assay: inhibition of SARS-CoV-2 cytopathic effect; higher = more antiviral protection, active = above 15
Conditions: 48 h

Measured: inhibition of SARS-CoV-2 cytopathic effect

S=C(NC1CCCCC1)N1CCC(c2cnc[nH]2)CC1 [thioperamide]
inactive: 1 nM 1.24% | 8.33 nM 1.61% | 100 nM -0.03% | 833.33 nM 0.28% | 10000 nM -2.39%

COc1cc2c(cc1OC)CN(C(=O)[C@@H](NCc1ccncc1)C(C)(C)C)CC2
inactive: 1 nM 2.06% | 8.33 nM 3.28% | 100 nM 2.93% | 833.33 nM 1.04% | 10000 nM 1.19%

CC(C)NNC(=O)c1ccncc1 [iproniazid]
inactive: 1 nM 0.77% | 8.33 nM -0.06% | 100 nM 0.89% | 833.33 nM 0.46% | 10000 nM -1.76%
